Measurements reported in PubChem BioAssay AID1159580 (chemical genetic matrix, 2015).
Among all 5,500 compounds or so, about 2,000 (36%) were called active. Not shown: some 18% with an inconclusive outcome. Cut-off read from the data, not from the text of the source: active = normalized growth mostly below about 0.91 (no sharp cut-off); inconclusive = no clear call, values can overlap the other calls; inactive = mostly above about 0.92. The list shows a part of the results.

Assay: chemical genetic growth profiling, strain panel (AID 1159580);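 note: tested at 20 µM; growth read once vehicle control cultures reached saturation at 30 °C; 1 = growth at the plate median or of vehicle wells; lower values mean less growth of the strain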
Conditions: S. cerevisiae deletion strains, growth OD
[1] = locus YDL101C, strain DUN1, hits give low values
[2] = locus YHR030C, strain SLT2, hits give low values

Measured: normalized growth

Cc1nc(C(F)(F)F)ccc1-c1nnc(SC(=O)c2ccc(Cl)cc2)o1
active: locus YAR019C, strain CDC15, hits give low values 0.875 | locus YBL105C, strain PKC1, hits give low values 0.883 | locus YBR135W, strain CKS1, hits give low values 0.884 | locus YBR136W, strain MEC1, hits give low values 0.888 | locus YBR160W, strain CDC28, hits give low values 0.878 | locus YDL017W, strain CDC7, hits give low values 0.882 | locus YDL028C, strain MPS1, hits give low values 0.884 | [1] 0.866 | locus YDL108W, strain KIN28, hits give low values 0.882 | locus YDL132W, strain cdc53, hits give low values 0.877 | locus YDL214C, strain PRR2, hits give low values 0.648 | locus YDR052C, strain DBF4, hits give low values 0.886 | locus YDR054C, strain cdc34, hits give low values 0.857 | locus YDR226W, strain ADK1, hits give low values 0.867 | locus YER123W, strain YCK3, hits give low values 0.49 | locus YFL009W, strain cdc4, hits give low values 0.868 | locus YFL029C, strain CAK1, hits give low values 0.872 | locus YFR003C, strain YPI1, hits give low values 0.879 | locus YFR028C, strain CDC14, hits give low values 0.881 | [2] 0.358 | locus YHR079C, strain IRE1, hits give low values 0.442 | locus YHR082C, strain KSP1, hits give low values 0.617 | locus YHR205W, strain SCH9, hits give low values 0.348 | locus YIL147C, strain SLN1, hits give low values 0.885 | locus YJL128C, strain PBS2, hits give low values 0.747 | locus YJR016C, strain ILV3, hits give low values 0.87 | locus YJR066W, strain TOR1 (second series), hits give low values 0.393 | locus YKL048C, strain ELM1, hits give low values 0.785 | locus YKL067W, strain YNK1, hits give low values 0.641 | locus YKL101W, strain HSL1, hits give low values 0.639 | locus YKL193C, strain SDS22, hits give low values 0.874 | locus YLR113W, strain HOG1, hits give low values 0.229 | locus YLR133W, strain CKI1, hits give low values 0.684 | locus YML070W, strain DAK1, hits give low values 0.604 | locus YMR001C, strain CDC5, hits give low values 0.875 | locus YMR205C, strain PFK2 (second series), hits give low values 0.682 | locus YMR277W, strain FCP1, hits give low values 0.876 | locus YNL006W, strain LST8, hits give low values 0.888 | locus YNL020C, strain ARK1, hits give low values 0.655 | locus YNL161W, strain CBK1, hits give low values 0.865 | locus YNL183C, strain NPR1, hits give low values 0.566 | locus YNL207W, strain RIO2, hits give low values 0.874 | locus YNL222W, strain SSU72, hits give low values 0.877 | locus YNL307C, strain MCK1 (second series), hits give low values 0.589 | locus YOL078W, strain AVO1, hits give low values 0.874 | locus YOL136C, strain PFK27, hits give low values 0.604 | locus YOR061W, strain CKA2, hits give low values 0.644 | locus YOR231W, strain MKK1, hits give low values 0.454 | locus YOR329C, strain SCD5, hits give low values 0.877 | locus YPL209C, strain IPL1, hits give low values 0.877 | locus YPL256C, strain CLN2, hits give low values 0.334 | locus YPR025C, strain CCL1, hits give low values 0.877 | locus YPR106W, strain ISR1, hits give low values 0.833 | locus YPR111W, strain DBF20, hits give low values 0.803 | strain NNK1, hits give low values 0.786 | strain TSCII, hits give low values 0.865
inactive: locus YDR477W, strain SNF1, hits give low values 0.82 | locus YER133W, strain GLC7, hits give low values 0.792 | locus YFR019W, strain FAB1, hits give low values 0.81 | locus YGR040W, strain KSS1, hits give low values 0.831 | locus YGR052W, strain FMP48, hits give low values 0.638 | locus YGR092W, strain DBF2, hits give low values 0.568 | locus YJL095W, strain BCK1, hits give low values 0.532 | locus YJL157C, strain FAR1, hits give low values 0.764 | locus YJR066W, strain TOR1, hits give low values 0.631 | locus YKL203C, strain TOR2, hits give low values 0.862 | locus YLR403W, strain SFP1, hits give low values 0.818 | locus YOR119C, strain RIO1, hits give low values 0.909 | locus YPL031C, strain PHO85, hits give low values 0.81 | locus YPL153C, strain RAD53, hits give low values 0.837 | locus YPL204W, strain HRR25, hits give low values 0.782

CCOC(=O)CC1=Nn2c(nnc2-c2cc(Cl)cc(Cl)c2)SC1
active: locus YBR229C, strain ROT2, hits give low values 0.905 | [2] 0.538 | locus YJL187C, strain SWE1, hits give low values 0.913 | locus YJR075W, strain HOC1, hits give low values 0.811 | locus YML094W, strain GIM5, hits give low values 0.823 | locus YNL298W, strain CLA4 (second series), hits give low values 0.823
inactive: locus YAL013W, strain DEP1, hits give low values 0.97 | [1] 0.914 | locus YDL134C, strain PPH21, hits give low values 0.996 | locus YDR150W, strain NUM1, hits give low values 0.857 | locus YEL061C, strain CIN8, hits give low values 0.934 | locus YGR078C, strain PAC10, hits give low values 0.97 | locus YGR229C, strain SMI1, hits give low values 0.979 | locus YHR087W, strain rtc3, hits give low values 0.927 | locus YJR043C, strain POL32, hits give low values 0.989 | locus YLR039C, strain RIC1, hits give low values 0.91 | locus YLR058C, strain SHM2 (second series), hits give low values 0.971 | locus YLR085C, strain ARP6, hits give low values 0.808 | locus YLR262C, strain YPT6, hits give low values 0.982 | locus YMR219W, strain ESC1, hits give low values 0.955 | locus YMR263W, strain SAP30, hits give low values 0.965 | locus YMR307W, strain GAS1, hits give low values 0.806 | locus YNL153C, strain GIM3, hits give low values 0.95 | locus YNL322C, strain KRE1, hits give low values 0.977 | locus YNR030W, strain Alg12, hits give low values 0.914 | locus YPL055C, strain LGE1, hits give low values 0.864 | locus YPL241C, strain CIN2, hits give low values 1.01 | locus YPR135W, strain CTF4, hits give low values 0.714
